The text below walks through data of PubChem BioAssay (NCI).

Test systems include BT-549 breast; MDA-MB-435 melanoma; SW-620 colon; MCF7 breast; HCT-116 colon; HCC-2998 colon; KM12 colon.
Assay in all cases: NCI-60 one-dose screen, 48 h (100 = growth as untreated, 0 = no growth, -100 = all killed)
What all share (settings): 10 µM unless noted

The structures appear in SMILES notation. Compounds without any hit were thinned out: in the full panel of roughly 83,000, 20% have a hit.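 Compound tested at a single concentration for 48 hours in 96-well plates; a percent growth value below 10 was scored as active.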 Values without a mark were called inactive. The source made the active and inactive calls.

As for `CCOC(=O)c1c(C)nc2c(c1N)/C(=C/c1cccs1)C(=O)N2c1ccc(OC)cc1`, the growth was 45.9% with BT-549 breast; 59.9% with MDA-MB-435 melanoma; 67.6% in the assay with SW-620 colon; 25% in the assay with MCF7 breast; 20.9% with HCT-116 colon; 80.7% in the assay with HCC-2998 colon. Besides, in the assay with KM12 colon, the growth was 70.2%.

Turning to `COCCOCCOCc1n(Cc2ccc3ccccc3n2)c2ccccc2[n+]1Cc1ccc2ccccc2n1`, the growth is 9.81% (active) in the assay with BT-549 breast; 11% with MDA-MB-435 melanoma; 36.2% in the assay with SW-620 colon; 9.35% (active) in the assay on MCF7 breast; 18.9% in the assay on HCT-116 colon; 23.2% in the assay on HCC-2998 colon. Moreover, the growth in the assay with KM12 colon was 12%.

Consider `CC(C)(C)c1nc2c(s1)c1nc(N)ncc1c1ccc(NS(=O)(=O)c3c(F)cccc3F)c(F)c12`, for which the growth with BT-549 breast is 77.4%; in the assay on MDA-MB-435 melanoma it was 38.6%; with SW-620 colon, 110%; in the assay on MCF7 breast, 89.8%; in the assay on HCT-116 colon it was 49.3%; in the assay with HCC-2998 colon, 82%. Further, the growth with KM12 colon was 35.5%.

For `CCCCCCN1C(=O)CN=C1Nc1ccc2cc3ccc(NC4=NCC(=O)N4CCCCCC)cc3nc2c1`, the growth in the assay with BT-549 breast is 78.1%; in the assay on MDA-MB-435 melanoma, 55.3%; with SW-620 colon it was -51.6% (active); in the assay on MCF7 breast, 0.96% (active); with HCT-116 colon, 20.1%; in the assay on HCC-2998 colon it was 47.2%. Further, the growth in the assay with KM12 colon is 31.1%.

Turning to `C=C1C(=O)O[C@H]2[C@H]1CC/C(COC(=O)N1CCC[C@H]1C(=O)Nc1ccc(OC)c(C(N)=O)c1O)=C\CC[C@@]1(C)O[C@@H]21`, the growth was 38.5% in the assay on BT-549 breast; 44.3% in the assay on MDA-MB-435 melanoma; 2.83% (active) in the assay on SW-620 colon; 12.1% in the assay on MCF7 breast; 14.8% with HCT-116 colon; 94.8% in the assay on HCC-2998 colon. In addition, in the assay with KM12 colon, the growth was 67.2%.

For `C#C[C@@]1(O)[C@@H](CO)O[C@@H](n2cc(F)c3c(N)ncnc32)[C@@H]1O`, the growth is -23.9% (active) with BT-549 breast; 1.49% (active) in the assay on MDA-MB-435 melanoma; 1.66% (active) with SW-620 colon; 2.03% (active) in the assay on MCF7 breast; 1.44% (active) with HCT-116 colon; -27.2% (active) in the assay with HCC-2998 colon. Further, the growth in the assay on KM12 colon is 10.2%.

As to `O=c1[nH]c2ccccc2cc1-c1nc2ccncc2[nH]1`, the growth is 91.3% in the assay with BT-549 breast; 82.8% in the assay on MDA-MB-435 melanoma; 88.4% in the assay with SW-620 colon; 57.2% with MCF7 breast; 63.2% in the assay with HCT-116 colon; 93.3% in the assay with HCC-2998 colon. Also, the growth in the assay on KM12 colon was 22.8%.

As for `Cc1cc(C)n(-c2nc(-c3cccs3)c(C#N)c(=O)[nH]2)n1`, the growth is 83% in the assay with BT-549 breast; 95.2% with MDA-MB-435 melanoma; 102% in the assay on SW-620 colon; 89.8% in the assay with MCF7 breast; 85.1% in the assay with HCT-116 colon; 96.7% with HCC-2998 colon. The growth in the assay on KM12 colon is 97.9%.

Turning to `O=C(CCl)N1CCCc2ccccc21`, the growth in the assay with BT-549 breast was 97.1%; in the assay with MDA-MB-435 melanoma it was 91.8%; in the assay on SW-620 colon it was 99%; in the assay on MCF7 breast, 92%; in the assay on HCT-116 colon it was 95.9%; in the assay on HCC-2998 colon, 96.6%. Moreover, the growth with KM12 colon is 90.4%.

`COc1cc(C)ccc1Oc1nc(Nc2ccc(N3CCOCC3)cc2)ncc1N=Cc1cc(C(F)(F)F)cc(C(F)(F)F)c1`: the growth in the assay on BT-549 breast was 89.4%; in the assay on MDA-MB-435 melanoma, 65.1%; with SW-620 colon it was 80.5%; in the assay on MCF7 breast, 46.4%; with HCT-116 colon, 47.6%; with HCC-2998 colon, 91.6%. Moreover, the growth with KM12 colon is 55.3%.

As for `CCCn1c2cc(OCc3cn(-c4ccc(Br)cc4)nn3)ccc2c2ccnc(C)c21`, the growth was 90.2% in the assay on BT-549 breast; 85.4% in the assay on MDA-MB-435 melanoma; 47.4% in the assay with SW-620 colon; 62.4% with MCF7 breast; 54.7% in the assay with HCT-116 colon; 83.4% in the assay with HCC-2998 colon. In addition, the growth in the assay with KM12 colon is 67.6%.

As to `COc1ccc(/C=C/C(=O)C(CC2CCC2)C(=O)/C=C/c2ccc(OC)c(OC)c2)cc1OC`, the growth is -23.5% (active) in the assay on BT-549 breast; -11.5% (active) in the assay on MDA-MB-435 melanoma; -26.3% (active) in the assay with SW-620 colon; 6.93% (active) in the assay with MCF7 breast; -75.8% (active) in the assay with HCT-116 colon; -80.6% (active) with HCC-2998 colon. In addition, the growth in the assay on KM12 colon is -33.5% (active).

As for `COc1cc(C2CC(c3ccc(Nc4nc(NCCO)nc(NCCO)n4)cc3)=NN2c2cc(Cl)cc(Cl)c2)cc(OC)c1OC` (stereo unspecified), the growth was -27.2% (active) with BT-549 breast; -15.9% (active) with MDA-MB-435 melanoma; -4.18% (active) in the assay on SW-620 colon; -60.9% (active) in the assay with MCF7 breast; 9.76% (active) in the assay on HCT-116 colon; 24.4% with HCC-2998 colon. For the same compound, the growth in the assay on KM12 colon is -25.6% (active).

With `CSc1nc(-c2ccc(F)cc2)c(C#N)c(N2CCOCC2)n1`, the growth in the assay on BT-549 breast was 95.3%; with MDA-MB-435 melanoma it was 105%; in the assay with SW-620 colon it was 97.5%; in the assay on MCF7 breast it was 90.4%; in the assay on HCT-116 colon, 96.6%; in the assay with HCC-2998 colon, 101%. Further, the growth in the assay with KM12 colon was 101%.

As for `O=C1Nc2ccc(Br)cc2/C1=N\N=C/c1cn(Cc2ccccc2)c2ccccc12`, the growth in the assay on BT-549 breast was 105%; in the assay on MDA-MB-435 melanoma, 105%; in the assay on SW-620 colon, 99%; in the assay on MCF7 breast, 83.2%; with HCT-116 colon, 93.7%; in the assay with HCC-2998 colon, 106%. The growth with KM12 colon was 96.2%.

Take `O=c1c2ccccc2n(CC(O)CN2CCCC2)c2c(Br)cccc12` (stereo unspecified): in the assay on MCF7 breast, the growth was 92.9%.
